gsp antagonist – antagonists of gsp mutant (McCune-Albright syndrome) | gsp-mutant cells, cAMP HTRF, 30 min | Potency, µM (highest dose often 76.9 µM), without a hit: top-dose activity change, negative = inhibition, actives largely listed as inhibitors | actives 0.4% (n = 340,000); calls by dose curve; cell line not stated here;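 also: intracellular cAMP measured with PDE inhibitor Ro 20-1724 present during compound exposure; potency is read from the fitted curve at half-maximal effect; % is scaled to controls: 0 for no effect and ±100 for the full control effect; nearly all actives have a fitted effect of over 65% in size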
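Cells in G418 medium, seeded 16-24 h, 37C; buffer exchange to DPBS + 1 mM CaCl2, 0.5 mM MgCl2, 0.05% BSA; cpds in DMSO + […] (300 uM stock), 30 min 37C; HTRF cAMP detection.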
gsp ag – agonists of gsp mutant (McCune-Albright syndrome). gsp mutant cells, cAMP HTRF, 30 min. Potency, µM (titrated, usually from 76.9 µM), without a hit: at the highest dose activation (cAMP increase), most hits filed as activators. actives 0.13% (n = 340,000); active = well fitted activation curve with a large enough effect; inconclusive = small, poorly fitted or top-dose-only effect, or another doubt; inactive = no such curve, though single readings can be large or run the other way; cell line not stated here;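 also: phosphodiesterase inhibitor Ro 20-1724 added with compounds to block cAMP breakdown; potency is read from the fitted curve at half-maximal effect; nearly all actives have a fitted effect of over 60% in size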
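Cells stably selected in G418 were plated at 2000/well, grown 16-24 hr, then given compounds in DMSO with the PDE inhibitor […] (300 uM solution added) for 30 min at 37C; cAMP was read by HTRF.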
RXFP1 antagonist – RXFP1 (human) relaxin receptor antagonism; Q9HBX9; HEK293-RXFP1, relaxin-stimulated cAMP HTRF, 30 min; hits give low values; activity change, negative = inhibition, % at 57.5 µM; actives 0.59% (n = 350,000); AID 1259400;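 active = activity change of -60% or lower, but not beyond a set lower limit; inconclusive = change between -60% and -40%, or beyond the set limit; inactive = change above -40%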; also: % is scaled to controls: 0 for no effect and ±100 for the full control effect
Target sequence (Q9HBX9 whole entry, looked up): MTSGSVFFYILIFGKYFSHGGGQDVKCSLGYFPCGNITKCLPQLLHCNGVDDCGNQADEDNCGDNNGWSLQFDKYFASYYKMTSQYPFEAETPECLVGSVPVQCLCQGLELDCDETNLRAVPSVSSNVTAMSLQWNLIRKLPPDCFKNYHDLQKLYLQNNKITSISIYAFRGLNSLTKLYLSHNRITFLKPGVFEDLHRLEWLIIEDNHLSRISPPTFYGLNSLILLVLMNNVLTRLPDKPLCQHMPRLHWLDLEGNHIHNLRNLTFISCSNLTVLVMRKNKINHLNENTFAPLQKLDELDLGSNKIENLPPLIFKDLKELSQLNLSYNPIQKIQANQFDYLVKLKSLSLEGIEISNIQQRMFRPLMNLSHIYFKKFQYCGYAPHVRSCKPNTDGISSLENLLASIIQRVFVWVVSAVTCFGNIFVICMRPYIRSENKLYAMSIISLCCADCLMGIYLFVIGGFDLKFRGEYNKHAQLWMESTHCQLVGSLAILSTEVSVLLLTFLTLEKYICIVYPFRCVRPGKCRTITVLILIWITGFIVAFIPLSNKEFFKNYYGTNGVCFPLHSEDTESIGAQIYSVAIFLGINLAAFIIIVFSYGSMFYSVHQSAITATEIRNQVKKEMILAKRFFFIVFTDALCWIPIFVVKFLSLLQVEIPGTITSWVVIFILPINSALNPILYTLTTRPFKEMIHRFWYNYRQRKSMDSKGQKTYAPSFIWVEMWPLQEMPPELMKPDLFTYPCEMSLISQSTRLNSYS
Coupling enz – inhibits coupling enzyme system, counter-screen for aldolase hits. coupling enzyme system counterscreen, AmpLite Red fluorescence. activity change, negative = inhibition, % at 58.2 µM, hits read low. actives 0.67% (n = 290,000). AID 2472; in the data active = activity change below about -30%; also: % is scaled to controls: 0 for no effect and ±100 for the full control effect
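Activity here indicates interference with the coupling reaction, not aldolase inhibition. Compounds at 57.5 uM final met coupling enzymes for 10 min at RT; substrate and AmpLite Red detection followed, with a 525/598 nm fluorescence read after 20 min.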
Giardia kill – kills Giardia lamblia. Giardia lamblia trophozoite viability. activity change, % at 7.66 µM, hits read low. AID 540267. actives 0.15% (n = 340,000); in the data active = activity change below about -80%; inconclusive = between about -30% and that limit;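 also: parasites exposed to compound for two days anaerobically before the ATP read; % is scaled to controls: 0 for no effect and ±100 for the full control effect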
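Trophozoite viability was measured as ATP-dependent luminescence, read 15-30 min after reagent addition. Before that, parasites at 100 cells/well were exposed to compounds for 48 h, anaerobically, at 37 deg C.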
RXFP1 agonist – RXFP1 (human) receptor agonism. HEK293T-RXFP1 cAMP TR-FRET, 30 min; response scale: percent of porcine relaxin response, buffer zero. Potency, µM (highest dose often 57.5 µM), without a hit: at the top dose activation, actives largely listed as activators. actives 0.3% (n = 370,000). AID 2676; active = well fitted activation curve with a large enough effect; inconclusive = small, poorly fitted or top-dose-only effect; also: potency is read from the fitted curve at half-maximal effect; % is scaled to controls: 0 for no effect and ±100 for the full control effect; nearly all actives have a fitted effect of over 60% in size
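HEK293 cells stably expressing RXFP1, treated 30 min at 37C with compounds plus PDE4 inhibitor Ro 20174; cAMP measured by HTRF TR-FRET. Normalized to buffer and 29 nM porcine relaxin; EC50 by Hill fit.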
Starred values were filed as active, the others as inactive; [ ] = another dose, or the depositor's remark. This is a sample that favours compounds with a hit; in the whole collection about 1.6% have one here.

How did O=[N+]([O-])c1ccc(-c2nc(Nc3cccc(O)c3)c3ccccc3n2)cc1 do in these assays?
gsp antagonist: 28µM*; gsp ag: inconclusive; RXFP1 antagonist: -10; Coupling enz: -2; Giardia kill: -19; RXFP1 agonist: 10%

How did O=C(N/N=C1\C(=O)c2cccc3cccc1c23)c1ccc(O)cc1 do in these assays?
gsp antagonist: inconclusive; gsp ag: 0%[15.4 µM]; RXFP1 antagonist: -10; Coupling enz: 0; Giardia kill: -19; RXFP1 agonist: -1%

What do the screens show for `NCCCC[C@H](NC(=O)[C@@H]1CCCN1C(=O)[C@H](CO)NC(=O)[C@H](CC(=O)O)NC(=O)CNC(=O)[C@H](CCCN=C(N)N)NC(=O)CN)C(=O)O`?
Coupling enz: 0

What do the screens show for `COCc1c(C(=O)NCc2ccccc2CN2CCCC2)oc2ccccc12`?
gsp antagonist: -2%; gsp ag: -7%; RXFP1 antagonist: -10; Giardia kill: -5; RXFP1 agonist: 2%

How did O=C(NNC(=O)c1cc(-c2cccnc2)nc2ccccc12)Nc1ccc(Cl)cc1 do in these assays?
gsp antagonist: -6%; gsp ag: -10%[15.4 µM]; RXFP1 antagonist: -73*; Coupling enz: -3; Giardia kill: 1; RXFP1 agonist: 0%

What do the screens show for `Cc1ccc(/C=N/NC(=O)c2cc(-c3ccncc3)nc3ccccc23)o1`?
gsp antagonist: -6%; gsp ag: 27%; RXFP1 antagonist: 11; Coupling enz: 0; Giardia kill: -16; RXFP1 agonist: 1%

Results for COc1cc(OCc2ccccc2)c2c(CCC(=O)O)cc(=O)oc2c1 ?
gsp antagonist: -11%; gsp ag: 27%; RXFP1 antagonist: 5; Giardia kill: 0

What do the screens show for `CC(=O)Oc1ccc(C(=O)Nc2ccccc2NC(=O)c2ccc(OC(C)=O)cc2)cc1`?
gsp antagonist: 25µM*; gsp ag: -2%; RXFP1 antagonist: 6; Coupling enz: 2; Giardia kill: -15; RXFP1 agonist: -4%

How did COc1ccccc1CNC(=O)c1cc(S(=O)(=O)N2CCCC2)cn1C do in these assays?
gsp antagonist: 1%; gsp ag: -8%; RXFP1 antagonist: -5; Coupling enz: 1; Giardia kill: -3; RXFP1 agonist: 0%

How did CCC(=O)[C@]12O[C@@]3(C4C(=O)OCCC41)N(CC)C(C)=C(C(=O)OC)C(c1ccccc1)N3C2=O (stereo not given in full) do in these assays?
Coupling enz: 0

Results for CCOC(=O)N1CCN(C(=O)c2ccc(Cn3c(=S)[nH]c4cc5c(cc4c3=O)OCO5)cc2)CC1 ?
gsp antagonist: inconclusive; gsp ag: -22%; RXFP1 antagonist: -92*; Coupling enz: 1; Giardia kill: 21; RXFP1 agonist: -1%

What do the screens show for `COc1ccc(OCC(=O)OCC(=O)NC2CCCCC2C)cc1` (stereo not given)?
gsp antagonist: 6%; gsp ag: 4%; RXFP1 antagonist: -1; Giardia kill: -24; RXFP1 agonist: 0%

What do the screens show for `CC(C)OC(=O)CN1C(=O)S/C(=C/c2ccc(N3CCCCC3)o2)C1=O`?
gsp antagonist: 2%; gsp ag: -35%; RXFP1 antagonist: -13; Coupling enz: -38*; Giardia kill: -6; RXFP1 agonist: 0%

How did COC(=O)NC(c1ccccc1)C(C(=O)OC)C(=O)OC (stereo not given) do in these assays?
Coupling enz: -31*

What do the screens show for `CC(CCc1ccccc1)NC(=O)c1ccccc1Cl` (stereo not given)?
gsp antagonist: 0%; gsp ag: 1%; RXFP1 antagonist: -74*; Coupling enz: 3; Giardia kill: -10; RXFP1 agonist: 2%

Results for COc1cc(CNc2ccc(O)cc2)cc(Br)c1OCc1ccccc1F ?
gsp antagonist: -20%; gsp ag: 5%; RXFP1 antagonist: 15; Coupling enz: -57*; Giardia kill: 12; RXFP1 agonist: 2%

Results for O=C(N/N=C/c1ccc([N+](=O)[O-])o1)c1cn(-c2ccccc2)nc1-c1ccc(Cl)cc1 ?
gsp antagonist: -4%; gsp ag: 14%; RXFP1 antagonist: 5; Coupling enz: 2; Giardia kill: -90*; RXFP1 agonist: 1%

Results for COc1ccc(-c2ccc(NCCN3CCOCC3)nn2)cc1OC ?
gsp antagonist: 11%; gsp ag: 24%; RXFP1 antagonist: 4; Coupling enz: 0; Giardia kill: 5; RXFP1 agonist: -3%
